About 410 targets per protein were measured; listed, in parts, are those with the strongest signals and a random draw of the rest.
Tests used:
Test in all cases: glycan array binding signal (z-score within array); higher = stronger binding
Conditions in all cases: glycan notation: IUPAC condensed, linker removed
[1] = target: Ara(a1-5)Ara(a1-5)Ara(a1-5)Ara(a1-5)Ara(a1-5)Ara
Procedure, shortened: (§1)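 Arrays were curated from the Consortium for Functional Glycomics database, 3228 in total, and kept only where the protein sequence was available. Binding is expressed as a within-array Z-score. This score was averaged across arrays of the same protein sequence at different concentrations or buffers and across linkers, and negative values can be read as non-binding.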

[2] = target: Fuc(a1-2)Gal(b1-3)GlcNAc(b1-3)Gal(b1-4)Glc
Procedure, shortened: as §1

[3] = target: Gal(b1-3)GlcNAc(b1-3)[Gal(b1-4)GlcNAc(b1-6)]Gal(b1-4)Glc
Procedure, shortened: as §1

[4] = target: Gal(b1-4)GlcNAc(b1-3)[Gal(b1-4)GlcNAc(b1-6)]Gal(b1-4)GlcNAc(b1-3)[Gal(b1-4)GlcNAc(b1-6)]Gal(b1-4)GlcNAc(b1-3)[Gal(b1-4)GlcNAc(b1-6)]Gal(b1-4)GlcNAc(b1-3)[Gal(b1-4)GlcNAc(b1-6)]Gal(b1-4)GlcNAc(b1-3)Gal(b1-4)Glc
Procedure, shortened: as §1

[5] = target: Gal3S(b1-3)[Fuc(a1-4)]GlcNAc(b1-3)Gal(b1-4)Glc
Procedure, shortened: as §1

[6] = target: Gal3S(b1-4)GlcNAc(b1-3)Gal
Procedure, shortened: as §1

[7] = target: Glc(a1-2)Glc(a1-3)Glc(a1-3)Man(a1-2)Man(a1-2)Man(a1-3)[Man(a1-3)[Man(a1-6)]Man(a1-6)]Man(b1-4)GlcNAc
Procedure, shortened: as §1

Glc(a1-3)Glc = target: Glc(a1-3)Glc
Procedure, shortened: as §1

[8] = target: Glc(a1-3)Glc(a1-3)Man(a1-2)Man(a1-2)Man(a1-3)[Man(a1-3)[Man(a1-6)]Man(a1-6)]Man(b1-4)GlcNAc
Procedure, shortened: as §1

[9] = target: Glc(a1-3)Man(a1-2)Man(a1-2)Man(a1-3)[Man(a1-2)Man(a1-3)[Man(a1-2)Man(a1-6)]Man(a1-6)]Man(b1-4)GlcNAc(b1-4)GlcNAc
Procedure, shortened: as §1

Glc(a1-6)Glc = target: Glc(a1-6)Glc
Procedure, shortened: as §1

[10] = target: Glc(a1-6)Glc(a1-6)Glc(a1-6)Glc
Procedure, shortened: as §1

[11] = target: Glc(a1-6)Glc(a1-6)Glc(a1-6)Glc(a1-6)Glc
Procedure, shortened: as §1

[12] = target: Glc(a1-6)Glc(a1-6)Glc(a1-6)Glc(a1-6)Glc(a1-6)Glc
Procedure, shortened: as §1

[13] = target: Glc(b1-4)Glc(b1-4)Glc(b1-4)Glc(b1-4)Glc(b1-4)Glc
Procedure, shortened: as §1

GlcA3S(b1-3)Gal = target: GlcA3S(b1-3)Gal
Procedure, shortened: as §1

[14] = target: GlcNAc(b1-3)[GlcNAc(b1-6)]Gal(b1-4)GlcNAc(b1-3)[GlcNAc(b1-6)]Gal(b1-4)GlcNAc(b1-3)Gal(b1-4)Glc
Procedure, shortened: as §1

[15] = target: HexA(a1-3)GalNAc6S(b1-4)GlcA(b1-3)GalNAc6S
Procedure, shortened: as §1

Man(a1-2)Man = target: Man(a1-2)Man
Procedure, shortened: as §1

[16] = target: Man(a1-3)[Man(a1-6)]Man(b1-4)GlcNAc(b1-4)GlcNAc
Procedure, shortened: as §1

Man(b1-4)GlcNAc = target: Man(b1-4)GlcNAc
Procedure, shortened: as §1

[17] = target: Man6P(a1-3)Man(a1-3)Man(a1-3)Man(a1-2)Man
Procedure, shortened: as §1

[18] = target: Neu5Ac(a2-3)Gal(b1-3)GalNAc(b1-4)[Neu5Ac(a2-3)]Gal(b1-4)Glc
Procedure, shortened: as §1

[19] = target: Neu5Ac(a2-3)Gal(b1-3)[Fuc(a1-4)]GlcNAc
Procedure, shortened: as §1

[20] = target: Neu5Ac(a2-3)Gal(b1-3)[Fuc(a1-4)]GlcNAc(b1-3)Gal(b1-4)Glc
Procedure, shortened: as §1

Neu5Ac(a2-8)Neu5Ac = target: Neu5Ac(a2-8)Neu5Ac
Procedure, shortened: as §1

[21] = target: Neu5Ac9Ac(a2-6)Gal(b1-4)GlcNAc
Procedure, shortened: as §1

B1: Malectin (Xenopus laevis), Q6INX3 (protein)
chain: SGLADKVIWAVNAGGESHVDVHGIHYRKDPLEGRVGRASDYGMKLPILRSNPEDQVLYQTERYNEDSFGYDIPIKEEGEYVLVLKFAEVYFAQSQQKVFDVRVNGHTVVKDLDIFDRVGHSTAHDEIIPISIKKGKLSVQGEVSTFTGKLSVEFVKGYYDNPKVCALFIMKGTADDVPMLQPHPGLE
glycan array binding signal (z-score) [1]: -0.069 | glycan array binding signal (z-score) [2]: -0.068 | glycan array binding signal (z-score) [3]: -0.075 | glycan array binding signal (z-score) [4]: -0.066 | glycan array binding signal (z-score) [5]: -0.076 | glycan array binding signal (z-score) [6]: -0.076 | glycan array binding signal (z-score) [7]: 0.052 | glycan array binding signal (z-score) (Glc(a1-3)Glc): 0.041 | glycan array binding signal (z-score) [8]: 8.46 | glycan array binding signal (z-score) [9]: -0.171 | glycan array binding signal (z-score) (Glc(a1-6)Glc): -0.214 | glycan array binding signal (z-score) [10]: 0.133 | glycan array binding signal (z-score) [11]: 0.876 | glycan array binding signal (z-score) [12]: 1.32 | glycan array binding signal (z-score) [13]: -0.198 | glycan array binding signal (z-score) (GlcA3S(b1-3)Gal): -0.074 | glycan array binding signal (z-score) [14]: -0.076 | glycan array binding signal (z-score) [15]: -0.074 | glycan array binding signal (z-score) (Man(a1-2)Man): -0.076 | glycan array binding signal (z-score) [16]: -0.072 | glycan array binding signal (z-score) (Man(b1-4)GlcNAc): -0.075 | glycan array binding signal (z-score) [17]: -0.075 | glycan array binding signal (z-score) [18]: -0.076 | glycan array binding signal (z-score) [19]: -0.076 | glycan array binding signal (z-score) [20]: -0.076 | glycan array binding signal (z-score) (Neu5Ac(a2-8)Neu5Ac): -0.073 | glycan array binding signal (z-score) [21]: -0.073
